About 7,900 targets were measured; listed, in parts, are those with a hit and a random draw of the rest. About 0.6% of all pairs of compound and target were hits.
Experiments:
Assay in all cases: log2 fold change, soluble protein after heating vs DMSO (PISA); higher = thermal stabilisation; K562 cells, 10 uM, 30 min; active = over 0.2 and 3.5 SD of the protein, either way, in both replicates (recomputed)
[1] = compound: CC1=C(C=C(C=C1)NC(=O)C2=CC(=CC=C2)C(C)(C)C#N)NC3=CC4=C(C=C3)N=CN(C4=O)C
Outline: (§1)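 K562 cells at 2×10^6 cells/mL were exposed to 10 μM compound for 30 min, then aliquots were heated for 3 min across 48°C-58°C, pooled, and extracted in PBS containing 0.5% NP-40 at 4°C. The supernatant after 21,000xg for 90 min was taken as soluble protein and measured by TMTpro 16plex LC-MS/MS with channel sums equalised. Thermal stability is reported relative to control samples, with values from duplicates. Fold changes are given on a log2 scale.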

[2] = compound: CC1=CC=C(C=C1)SC2=C3C=C(SC3=CN=C2)C(=O)N
Outline: as §1

Nexturastat A = compound: CCCCN(Cc1ccc(C(=O)NO)cc1)C(=O)Nc1ccccc1 [Nexturastat A]
Outline: as §1

vemurafenib = compound: CCCS(=O)(=O)Nc1ccc(F)c(C(=O)c2c[nH]c3ncc(-c4ccc(Cl)cc4)cc23)c1F [vemurafenib]
Outline: as §1

[3] = compound: CCCS(=O)(=O)Nc1ccc(F)c(C(=O)c2c[nH]c3ncc(Cl)cc23)c1F
Outline: as §1

givinostat = compound: CCN(CC)Cc1ccc2cc(COC(=O)Nc3ccc(C(=O)NO)cc3)ccc2c1 [givinostat]
Outline: as §1

barasertib = compound: CCN(CCCOc1ccc2c(Nc3cc(CC(=O)Nc4cccc(F)c4)[nH]n3)ncnc2c1)CCOP(=O)(O)O [barasertib]
Outline: as §1

volasertib = compound: CC[C@@H]1C(=O)N(C)c2cnc(Nc3ccc(C(=O)N[C@H]4CC[C@H](N5CCN(CC6CC6)CC5)CC4)cc3OC)nc2N1C(C)C [volasertib]
Outline: as §1

[4] = compound: CC[C@H](C)N1C=C(C2=C(C=C(C=C21)C3=CN=C(C=C3)N4CCNCC4)C(=O)NCC5=C(C=C(NC5=O)C)C)C
Outline: as §1

epoxomicin = compound: CC[C@H](C)[C@@H](C(=O)N[C@@H]([C@@H](C)O)C(=O)N[C@@H](CC(C)C)C(=O)[C@]1(CO1)C)NC(=O)[C@H]([C@@H](C)CC)N(C)C(=O)C [epoxomicin]
Outline: as §1

[5] = compound: CCn1c(C(=O)N(C2CC2)C2CC2)cc2c3c(ncn3C)c(Nc3cc(C)n(C)n3)nc21
Outline: as §1

[6] = compound: CCn1cc(-c2ccnc3[nH]c(-c4cccc(CN(C)C)c4)cc23)c(-c2ccc(NC(=O)N(C)C)cc2)n1
Outline: as §1

[7] = compound: CN(C)CC(=O)Nc1ccc2[nH]c(=O)c3ccccc3c2c1
Outline: as §1

rosiglitazone = compound: CN(CCOC1=CC=C(C=C1)C[C@H]2C(=O)NC(=O)S2)C3=CC=CC=N3 (racemic) [rosiglitazone]
Outline: as §1

[8] = compound: CN1C2=C(C3=C1C(=O)N(N=C3)CC4=CC(=CC=C4)N)SC(=C2)S(=O)C
Outline: as §1

[9] = compound: CN1CCC(CNc2ccc3ncc(-c4cccc(OC(F)(F)F)c4)n3n2)CC1
Outline: as §1

[10] = compound: CC1=C(C=C(C=C1)NC(=O)C2=CC(=CC=C2)N(C)C)NC(=O)C3=CC=C(C=C3)O
Outline: as §1

[11] = compound: CC1=NC(=CC=C1)C2=C(N=C(N2)C(C)(C)C)C3=CC4=NC=CN=C4C=C3
Outline: as §1

[12] = compound: CCCc1cc(C)[nH]c(=O)c1CNC(=O)c1cc(-c2ccnc(N3CCN(C)CC3)c2)cc2c1cnn2C(C)C
Outline: as §1

[13] = compound: CC[C@@H]1C(=O)N(C)c2cnc(Nc3ccc(C(=O)NC4CCN(C)CC4)cc3OC)nc2N1C1CCCC1
Outline: as §1

Measured: log2 fold change

TMEM219 (UniProt Q86XT9)
inactive: [1] 0.021 | [2] 0.02 | Nexturastat A 0.311 | vemurafenib 0.172 | [3] -0.107 | givinostat -0.029 | barasertib -0.187 | volasertib -0.111 | [4] 0.033 | epoxomicin 0.035 | [5] 0.002 | [6] 0.037 | [7] 0.094 | rosiglitazone 0.078 | [8] -0.085 | [9] -0.029

WDR4 isoform 3 (UniProt P57081)
inactive: [1] -0.041 | Nexturastat A -0.031 | barasertib 0.08 | epoxomicin 0.017 | [6] -0.044 | rosiglitazone 0.142 | [9] -0.036

TRPT1 isoform 4 (UniProt Q86TN4)
active: [1] -1.08
inactive: [10] 0.136 | [11] -0.008 | [12] 0.029 | givinostat 0.179 | [13] 0.084 | [5] 0.071

WARS1 (UniProt G3V277)
active: vemurafenib -0.587
inactive: [1] 0.02 | [11] -0.043 | [12] -0.338 | givinostat 0.141 | barasertib 0.073 | [4] -0.041 | [5] -0.084 | [6] 0.098 | [7] -0.163 | rosiglitazone 0.078 | [9] -0.12

TMEM104 (UniProt Q8NE00)
inactive: [10] 0.058 | [2] -0.015 | [11] -0.039 | Nexturastat A -0.046 | [3] -0.173 | [12] -0.126 | givinostat -0.012 | [13] -0.019 | volasertib 0.043 | [4] -0.033 | epoxomicin -0.19 | [5] -0.027 | [6] 0.204 | [8] 0.12 | [9] 0.018

TMEM106B (UniProt Q9NUM4)
UniProt Q9NUM4, sequence (Q9NUM4 whole entry, looked up): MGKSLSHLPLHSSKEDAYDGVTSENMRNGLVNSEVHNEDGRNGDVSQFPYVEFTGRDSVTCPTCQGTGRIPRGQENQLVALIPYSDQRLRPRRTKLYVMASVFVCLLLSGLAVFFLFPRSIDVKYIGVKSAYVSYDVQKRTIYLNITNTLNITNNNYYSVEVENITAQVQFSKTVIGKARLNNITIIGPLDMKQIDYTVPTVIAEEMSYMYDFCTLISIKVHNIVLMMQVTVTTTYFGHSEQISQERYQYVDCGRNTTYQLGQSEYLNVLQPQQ
inactive: [1] -0.029 | [2] 0.161 | [11] 0.019 | Nexturastat A -0.11 | vemurafenib -0.163 | [3] -0.081 | [12] -0.023 | givinostat 0.052 | barasertib -0.039 | [13] 0.025 | volasertib -0.032 | [4] -0.05 | epoxomicin -0.11 | [5] -0.026 | [6] -0.007 | [7] -0.05 | rosiglitazone 0.022 | [8] 0.012 | [9] -0.13

XRCC1 (UniProt P18887)
UniProt P18887, sequence (P18887 whole entry, looked up): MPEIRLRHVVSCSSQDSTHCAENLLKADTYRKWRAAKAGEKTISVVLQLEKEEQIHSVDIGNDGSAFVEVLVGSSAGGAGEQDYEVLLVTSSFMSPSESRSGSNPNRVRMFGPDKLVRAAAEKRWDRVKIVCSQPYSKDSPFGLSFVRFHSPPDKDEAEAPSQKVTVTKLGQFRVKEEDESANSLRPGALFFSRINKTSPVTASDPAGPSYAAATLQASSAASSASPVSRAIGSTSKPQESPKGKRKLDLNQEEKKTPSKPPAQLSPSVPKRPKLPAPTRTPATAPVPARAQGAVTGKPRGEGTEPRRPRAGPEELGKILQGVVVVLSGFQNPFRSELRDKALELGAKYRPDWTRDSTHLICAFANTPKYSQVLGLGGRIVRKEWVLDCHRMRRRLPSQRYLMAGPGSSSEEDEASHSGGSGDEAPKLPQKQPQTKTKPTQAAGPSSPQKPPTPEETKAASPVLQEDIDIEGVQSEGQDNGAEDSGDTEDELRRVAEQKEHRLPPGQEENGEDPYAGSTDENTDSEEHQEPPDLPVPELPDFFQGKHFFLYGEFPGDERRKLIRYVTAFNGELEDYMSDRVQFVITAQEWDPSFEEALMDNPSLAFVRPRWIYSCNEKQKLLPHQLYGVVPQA
inactive: [1] 0.049 | [10] 0.063 | [11] -0.222 | Nexturastat A 0.429 | givinostat 0.01 | epoxomicin -0.1 | [5] -0.09 | [6] 0.006 | [8] -0.192 | [9] -0.239

XIAP (UniProt P98170)
inactive: [1] -0.047 | [2] -0.045 | Nexturastat A -0.045 | vemurafenib 0.035 | [3] 0 | [12] -0.049 | givinostat 0.019 | barasertib 0 | [13] -0.135 | [4] 0.094 | epoxomicin 0 | [5] -0.029 | [6] 0 | [7] 0.071 | rosiglitazone 0.043 | [8] -0.101 | [9] -0.131
active: volasertib -0.457

TVP23C (UniProt Q96ET8)
UniProt Q96ET8, sequence (Q96ET8 whole entry, looked up): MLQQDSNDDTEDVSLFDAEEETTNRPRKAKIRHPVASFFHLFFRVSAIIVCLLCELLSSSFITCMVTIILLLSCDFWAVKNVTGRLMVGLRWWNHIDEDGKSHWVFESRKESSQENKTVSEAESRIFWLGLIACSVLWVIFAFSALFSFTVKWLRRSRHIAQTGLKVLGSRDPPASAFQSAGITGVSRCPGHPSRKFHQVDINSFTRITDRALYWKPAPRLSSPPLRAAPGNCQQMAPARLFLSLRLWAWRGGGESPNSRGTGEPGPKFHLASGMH
inactive: [2] 0.024 | vemurafenib -0.022 | [3] -0.178 | [12] -0.118 | givinostat 0.043 | [13] 0.097 | volasertib 0.068 | [5] 0.039 | [6] -0.019 | [7] -0.025 | [8] 0 | [9] -0.033

TUBA4A (UniProt C9JJQ8)
inactive: [1] -0.019 | [2] 0.022 | [11] 0.138 | vemurafenib 0.053 | [3] -0.065 | barasertib 0.136 | [13] -0.115 | volasertib 0.099 | [7] 0.09 | rosiglitazone -0.078 | [8] 0.114

UBAP2L (UniProt F8W726)
inactive: [2] -0.093 | [3] 0.004 | [12] 0.014 | givinostat -0.067 | barasertib -0.058 | [13] 0.077 | volasertib -0.002 | [4] -0.094 | [5] 0.008 | [6] 0.025 | rosiglitazone 0.123 | [9] -0.027

TMEM8A (UniProt Q9HCN3)
inactive: [1] 0.101 | [10] 0.017 | [2] -0.047 | vemurafenib -0.003 | [3] -0.073 | [12] -0.077 | givinostat 0.014 | barasertib -0.189 | [13] -0.11 | volasertib 0.008 | [4] -0.108 | [5] 0.068 | [6] -0.037 | [7] -0.031 | rosiglitazone 0.009 | [8] 0.082 | [9] -0.104

TRIM5 (UniProt Q9C035)
UniProt Q9C035, sequence (Q9C035 whole entry, looked up): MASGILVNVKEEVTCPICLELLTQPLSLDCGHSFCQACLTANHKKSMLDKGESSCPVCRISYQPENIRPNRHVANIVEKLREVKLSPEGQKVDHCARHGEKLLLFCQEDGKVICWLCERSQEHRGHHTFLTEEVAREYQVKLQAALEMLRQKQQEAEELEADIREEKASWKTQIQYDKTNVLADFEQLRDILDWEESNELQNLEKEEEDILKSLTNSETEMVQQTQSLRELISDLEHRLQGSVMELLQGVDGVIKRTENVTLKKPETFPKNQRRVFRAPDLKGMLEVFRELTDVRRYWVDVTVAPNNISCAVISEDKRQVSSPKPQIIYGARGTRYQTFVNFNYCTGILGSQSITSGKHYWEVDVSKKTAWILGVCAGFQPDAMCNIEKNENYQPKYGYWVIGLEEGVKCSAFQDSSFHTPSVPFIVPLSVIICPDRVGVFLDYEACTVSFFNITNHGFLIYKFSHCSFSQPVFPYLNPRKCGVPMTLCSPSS
inactive: [1] -0.063 | [10] -0.197 | Nexturastat A 0.033 | vemurafenib -0.044 | givinostat 0.119 | epoxomicin 0 | [5] 0.017 | [7] -0.005 | [8] 0.25

WDR46, A0A0G2JJL1
inactive: [1] -0.161 | [2] -0.229 | [11] -0.254 | Nexturastat A 0.194 | vemurafenib -0.09 | [3] 0.078 | [12] 0.19 | givinostat 0.15 | barasertib -0.248 | [13] 0.388 | volasertib 0.37 | [4] -0.068 | epoxomicin -0.451 | [5] -0.108 | [7] -0.183 | rosiglitazone -0.177 | [8] 0.215

VDAC1 (UniProt C9JI87)
inactive: [1] -0.03 | [10] -0.003 | [2] -0.034 | Nexturastat A -0.093 | [3] -0.134 | [12] -0.053 | givinostat -0.052 | barasertib 0.071 | [13] 0.097 | volasertib 0.08 | [4] -0.334 | epoxomicin -0.007 | [5] 0 | [8] 0.21

WARS1 (UniProt G3V5U1)
inactive: [1] -0.795 | [11] -0.638 | Nexturastat A 0.136 | [12] -0.118 | barasertib -0.007 | [13] -0.03 | epoxomicin -0.237 | rosiglitazone 0.554

TXNRD1 isoform 7 (UniProt Q16881)
UniProt Q16881, sequence (Q16881 whole entry, looked up): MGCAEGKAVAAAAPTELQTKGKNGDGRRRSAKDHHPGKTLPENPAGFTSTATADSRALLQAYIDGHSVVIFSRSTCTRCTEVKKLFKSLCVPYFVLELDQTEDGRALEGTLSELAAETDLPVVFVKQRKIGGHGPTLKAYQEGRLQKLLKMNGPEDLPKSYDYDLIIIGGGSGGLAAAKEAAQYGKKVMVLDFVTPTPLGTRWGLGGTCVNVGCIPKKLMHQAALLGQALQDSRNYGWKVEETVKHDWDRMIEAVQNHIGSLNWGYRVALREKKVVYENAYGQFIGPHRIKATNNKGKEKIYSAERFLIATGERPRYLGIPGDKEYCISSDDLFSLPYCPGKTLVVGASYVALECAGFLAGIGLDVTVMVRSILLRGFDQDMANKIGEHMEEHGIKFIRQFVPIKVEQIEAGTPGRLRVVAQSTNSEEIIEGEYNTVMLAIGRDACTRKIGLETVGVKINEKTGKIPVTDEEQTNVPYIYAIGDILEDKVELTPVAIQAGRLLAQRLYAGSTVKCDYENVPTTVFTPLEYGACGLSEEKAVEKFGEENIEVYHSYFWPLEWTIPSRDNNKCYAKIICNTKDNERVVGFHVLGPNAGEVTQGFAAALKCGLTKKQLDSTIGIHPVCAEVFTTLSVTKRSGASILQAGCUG
inactive: [1] -0.567 | [2] -0.037 | Nexturastat A 0.221 | vemurafenib -0.123 | [3] 0.049 | givinostat 0.403 | barasertib 0.041 | [13] 0.054 | volasertib -0.106 | epoxomicin 0.155 | [5] -0.001 | [6] -0.501 | [7] -0.074 | rosiglitazone 0.024 | [8] 0.101 | [9] -0.028

VWA3B isoform 6 (UniProt Q502W6)
active: volasertib -0.631
inactive: [10] 0.104 | [2] 0.072 | [11] 0 | Nexturastat A -0.292 | vemurafenib -0.1 | [3] 0.008 | [12] -0.169 | givinostat 0.011 | barasertib 0.057 | [13] -0.038 | [4] -0.203 | epoxomicin -0.262 | [5] -0.037 | [6] -0.125 | [7] -0.007 | rosiglitazone 0.076 | [8] -0.023 | [9] -0.234

XAB2 (UniProt Q9HCS7)
UniProt Q9HCS7, sequence (Q9HCS7 whole entry, looked up): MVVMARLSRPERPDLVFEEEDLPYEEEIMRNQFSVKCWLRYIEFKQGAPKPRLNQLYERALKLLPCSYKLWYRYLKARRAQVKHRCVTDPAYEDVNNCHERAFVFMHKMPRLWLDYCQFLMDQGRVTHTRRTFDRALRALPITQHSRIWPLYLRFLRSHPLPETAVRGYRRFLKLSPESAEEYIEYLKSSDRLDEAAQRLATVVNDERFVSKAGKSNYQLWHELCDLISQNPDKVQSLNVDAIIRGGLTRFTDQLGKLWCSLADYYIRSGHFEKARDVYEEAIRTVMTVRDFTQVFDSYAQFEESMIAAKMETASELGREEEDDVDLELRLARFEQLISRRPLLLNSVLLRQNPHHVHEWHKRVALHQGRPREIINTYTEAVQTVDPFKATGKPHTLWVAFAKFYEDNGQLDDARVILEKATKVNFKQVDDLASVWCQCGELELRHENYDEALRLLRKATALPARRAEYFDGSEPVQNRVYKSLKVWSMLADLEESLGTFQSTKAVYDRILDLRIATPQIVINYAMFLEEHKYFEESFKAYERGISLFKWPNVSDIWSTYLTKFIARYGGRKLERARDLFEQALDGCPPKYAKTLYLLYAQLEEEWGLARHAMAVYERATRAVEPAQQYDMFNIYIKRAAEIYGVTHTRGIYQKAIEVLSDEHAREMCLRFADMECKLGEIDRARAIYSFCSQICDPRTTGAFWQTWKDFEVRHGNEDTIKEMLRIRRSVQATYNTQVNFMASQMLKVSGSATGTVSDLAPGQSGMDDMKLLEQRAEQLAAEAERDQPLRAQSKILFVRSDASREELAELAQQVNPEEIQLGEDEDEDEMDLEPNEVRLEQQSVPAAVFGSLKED
inactive: [10] -0.027 | [11] -0.034 | Nexturastat A 0.469 | [12] 0.168 | epoxomicin 0.019 | [8] 0.026

TMEM268 isoform 3 (UniProt Q5VZI3)
UniProt Q5VZI3, sequence (Q5VZI3 whole entry, looked up): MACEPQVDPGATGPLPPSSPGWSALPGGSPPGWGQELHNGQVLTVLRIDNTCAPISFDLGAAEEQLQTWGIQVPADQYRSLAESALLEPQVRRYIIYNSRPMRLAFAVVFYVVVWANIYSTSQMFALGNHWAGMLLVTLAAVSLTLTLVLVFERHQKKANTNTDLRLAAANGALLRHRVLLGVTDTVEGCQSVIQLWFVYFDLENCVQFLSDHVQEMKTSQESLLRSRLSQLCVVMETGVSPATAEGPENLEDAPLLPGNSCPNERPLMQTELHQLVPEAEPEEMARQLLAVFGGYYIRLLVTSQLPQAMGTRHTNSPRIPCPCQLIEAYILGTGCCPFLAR
inactive: [1] 0.056 | [10] 0.024 | [2] -0.178 | Nexturastat A 0.124 | [3] 0.083 | [12] 0.18 | givinostat 0.11 | barasertib -0.461 | [13] -0.088 | volasertib -0.005 | [4] 0.112 | [5] 0.093 | [6] 0.013 | rosiglitazone 0.098 | [8] 0.025 | [9] -0.123
active: epoxomicin 0.536

U2AF1L5 (UniProt P0DN76)
inactive: [11] -0.036 | vemurafenib 0.019 | [12] 0.06 | givinostat 0.563 | barasertib -0.127 | [13] -0.289 | [4] 0.045 | [5] -0.303 | [7] 0.138 | rosiglitazone 0.04 | [8] 0.112

WARS1 (UniProt G3V227)
inactive: Nexturastat A 0.459 | vemurafenib -0.455 | barasertib 0.004 | epoxomicin -0.28 | [7] -0.045 | rosiglitazone 0.309 | [8] 0.207

UTP20 (UniProt O75691)
active: Nexturastat A 0.755
inactive: [2] 0.037 | [3] -0.086 | givinostat 0.463 | volasertib 0.093 | epoxomicin -0.355 | [5] 0.105

USP48 (UniProt Q86UV5)
UniProt Q86UV5, sequence (Q86UV5 whole entry, looked up): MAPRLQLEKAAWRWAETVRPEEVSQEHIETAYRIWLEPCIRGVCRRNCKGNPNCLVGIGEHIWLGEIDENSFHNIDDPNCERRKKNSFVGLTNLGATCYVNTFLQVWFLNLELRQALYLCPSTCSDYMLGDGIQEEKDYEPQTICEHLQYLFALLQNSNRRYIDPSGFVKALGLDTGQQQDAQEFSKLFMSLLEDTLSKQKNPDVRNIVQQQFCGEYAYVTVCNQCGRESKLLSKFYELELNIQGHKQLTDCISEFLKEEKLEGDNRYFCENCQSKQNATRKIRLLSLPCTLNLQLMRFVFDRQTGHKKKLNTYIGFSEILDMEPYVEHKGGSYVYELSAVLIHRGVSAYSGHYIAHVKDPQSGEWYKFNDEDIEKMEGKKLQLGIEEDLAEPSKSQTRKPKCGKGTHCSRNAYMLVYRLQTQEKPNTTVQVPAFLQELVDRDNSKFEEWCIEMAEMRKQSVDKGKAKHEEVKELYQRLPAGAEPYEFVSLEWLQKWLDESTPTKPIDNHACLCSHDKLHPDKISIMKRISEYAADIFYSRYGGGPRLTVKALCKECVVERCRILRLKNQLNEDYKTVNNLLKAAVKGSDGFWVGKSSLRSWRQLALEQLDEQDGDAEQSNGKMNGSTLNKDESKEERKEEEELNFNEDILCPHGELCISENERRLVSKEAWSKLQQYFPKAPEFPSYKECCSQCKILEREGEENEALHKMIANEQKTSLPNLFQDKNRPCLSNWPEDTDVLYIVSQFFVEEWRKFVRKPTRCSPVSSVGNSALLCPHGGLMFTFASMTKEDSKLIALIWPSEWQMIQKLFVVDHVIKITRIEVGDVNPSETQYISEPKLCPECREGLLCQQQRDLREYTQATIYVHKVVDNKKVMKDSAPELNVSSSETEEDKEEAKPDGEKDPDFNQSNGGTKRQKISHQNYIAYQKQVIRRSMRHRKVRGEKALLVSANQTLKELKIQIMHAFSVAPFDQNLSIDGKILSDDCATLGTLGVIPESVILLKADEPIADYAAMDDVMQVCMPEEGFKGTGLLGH
inactive: [1] -0.096 | [12] -0.232 | givinostat 0.237 | barasertib 0.252 | [13] -0.159 | [4] 0.059 | [5] -0.045 | rosiglitazone 0.101

UBE2J2 isoform 3 (UniProt Q8N2K1)
UniProt Q8N2K1, sequence (Q8N2K1 whole entry, looked up): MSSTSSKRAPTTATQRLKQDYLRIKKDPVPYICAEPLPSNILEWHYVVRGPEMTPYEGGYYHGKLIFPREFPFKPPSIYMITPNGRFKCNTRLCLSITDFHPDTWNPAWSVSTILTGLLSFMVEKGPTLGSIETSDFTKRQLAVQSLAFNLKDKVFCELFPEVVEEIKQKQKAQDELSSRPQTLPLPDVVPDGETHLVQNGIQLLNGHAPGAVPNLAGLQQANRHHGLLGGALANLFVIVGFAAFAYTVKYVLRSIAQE
inactive: [1] -0.085 | [2] 0.024 | Nexturastat A 0.028 | vemurafenib 0.214 | [3] -0.027 | givinostat 0.009 | barasertib 0.006 | [13] -0.07 | volasertib -0.157 | epoxomicin 0.254 | [5] 0.047 | [6] -0.418 | [7] 0.04 | rosiglitazone 0.068 | [8] -0.055 | [9] 0.122
